Results published in PubChem BioAssay AID1030 (National Center for Advancing Translational Sciences (NCATS), 2008).
Where “and” joins values, the source holds several entries; their conditions need not be identical. Identical values can stand only once. About 16,000 (7.3%) of roughly 220,000 compounds were called active. Not shown: some 25% with an inconclusive outcome. The call rests on the fitted dose curve; in most records, active means well fitted inhibition curve with a large enough effect (not every such curve was filed as active); inconclusive means small, poorly fitted or top-dose-only effect, or another doubt; inactive means no such curve, though single readings can be large or run the other way. For the sample, actives were picked, then their nearest neighbours and some compounds at random.

Target: Aldehyde dehydrogenase 1A1 (Homo sapiens) (UniProt P00352)
Sequence (P00352 whole entry, looked up): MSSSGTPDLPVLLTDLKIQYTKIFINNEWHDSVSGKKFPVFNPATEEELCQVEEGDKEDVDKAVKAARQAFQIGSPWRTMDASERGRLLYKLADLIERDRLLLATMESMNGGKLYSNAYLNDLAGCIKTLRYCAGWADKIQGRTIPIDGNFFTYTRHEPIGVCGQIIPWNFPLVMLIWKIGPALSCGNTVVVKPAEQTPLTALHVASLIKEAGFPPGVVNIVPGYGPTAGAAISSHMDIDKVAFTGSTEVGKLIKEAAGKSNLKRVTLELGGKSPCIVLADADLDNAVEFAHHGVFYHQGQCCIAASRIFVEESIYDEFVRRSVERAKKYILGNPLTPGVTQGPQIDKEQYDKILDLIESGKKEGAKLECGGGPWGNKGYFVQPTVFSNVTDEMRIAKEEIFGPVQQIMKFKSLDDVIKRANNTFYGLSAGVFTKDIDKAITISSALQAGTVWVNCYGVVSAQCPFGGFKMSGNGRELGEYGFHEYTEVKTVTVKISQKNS
Assay: qHTS Assay for Inhibitors of Aldehyde Dehydrogenase 1 (ALDH1A1);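 on activity, negative = inhibition: plate controls were no enzyme wells and a reference inhibitor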
Conditions: Purified ALDH1A1, NADH fluorescence, propionaldehyde substrate; series mostly up to 75.3 µM; activity, negative = inhibition: at the top concentration
Potency means the concentration at half of the fitted maximal effect.

activity, negative = inhibition, inactive:
CS(=O)(=O)N(Cc1ccccc1Cl)c1ccc(C(=O)NCc2cccnc2)cc1 -5.16%
COCCNC(=O)/C(C#N)=C/c1cccc(OCc2ccccc2)c1 -8.15%
CCCCCCCC/C=C\CCCCCCCC(=O)NCC(=O)O 4.06%
CCOc1ccc(Cn2nnc(C(=O)NCc3ccccc3)c2N)cc1 -9.7%
Cc1ccccc1CS(=O)(=O)CC1(O)CCN(C(=O)c2cccc(C(F)(F)F)c2)CC1 8.45%
Cc1cccc(N2C(=O)CC(SC(N)=Nc3ccccc3)C2=O)c1 (configuration not stated) 2.23%
COc1ccc(S(=O)(=O)N(C)CC(=O)N2CCCC2)cc1Cl -3.37%
CCN(C(=O)c1ccc(Br)cc1)c1ccccc1 -4.18%
CS(=O)(=O)n1nc(-c2ccco2)nc1N -2.53%
O=C(Nc1cccc(OCC(=O)N2CCOCC2)c1)C1CCCCC1 4.85%
CCc1c(C)sc(NC(=O)/C=C/c2ccc3c(c2)OCO3)c1C(=O)OC -7.92%
CCOC(=O)c1sc2nc(SC)nc(-c3ccccc3)c2c1N -4.78%
CCc1ccc(CN(C)Cc2nc(Cc3ccccc3)no2)nc1 -4.1%
CCOc1ccc(NS(=O)(=O)c2ccc(C)c(C(N)=O)c2)cc1 10.6%
Cc1cccc(CCNS(=O)(=O)c2ccc(S(=O)(=O)NC3CCCC3)cc2)c1 -12.2%
O=c1c(Cl)c(NC2CC2)cnn1-c1ccccc1 3.08%
Nc1nc(NC(=O)/C=C/c2ccc(F)cc2)nn1-c1ccccc1 11.2%
Nc1ccc(S(=O)(=O)Nc2nccc(/C=C/c3ccc(Br)s3)n2)cc1 -11.9%
CC(C)CC(=O)NC(=S)Nc1cc(C(=O)O)ccc1Cl 10.3%
CCOC(=O)N1CCN(C(=O)CN(c2ccc(C)c(C)c2)S(=O)(=O)c2ccccc2)CC1 1.51%
CCN1CCC2(CCN(Cc3cn[nH]c3-c3ccc(OC)c(F)c3)C2)C1 (configuration not stated) -5.12%
Cc1cc(C)cc(OCC(=O)NCc2cc(C)nc3ccccc23)c1 -4.15%
CCOC(=O)N1CCC(NC(=O)C(NS(=O)(=O)c2ccc3c(c2)CCN3C(=O)CC)C(C)C)CC1 (configuration not stated) -1.13%
O=S(=O)(c1ccccc1)c1nc(-c2ccccc2F)oc1NCc1cccnc1 -11.8%
Cc1cccc(N2CCC(NCc3c(C(=O)N4CCCCC4)nc4c(C)cccn34)CC2)c1 -8.03%
OCC1(Cc2ccccc2C(F)(F)F)CCN(Cc2cccc3cnccc23)CC1 -3.56%
CC1CCC(C(C)C)C(=O)/C1=C\c1ccc(NC(=O)CCC(=O)O)cc1 (configuration not stated) 0.0468%
COCCCNC(=S)N1CCCC(c2nc3cc(C)c(C)cc3[nH]2)C1 (configuration not stated) -2.51%
COc1ccc(NC2=CC(=S)NC(C)(C)C2)cc1 1.47%
COc1ccc(C)cc1NC(=O)CCS(=O)(=O)c1cccc2nonc12 -4.87%
COC(=O)C1=C(C(=O)OC)[C@@H]2Nc3ccccc3[C@@]23C[C@@H](C(=O)OC)N(S(=O)(=O)c2ccc([N+](=O)[O-])cc2)C3=N1 -1.68% [at 13.5 µM]
COc1ccc(C(=O)CSc2nnc(-c3ccco3)o2)cc1 -14.6%
O=C(Nc1ccccc1Cl)c1ccc2nsnc2c1 0.565%
OCCC1CN(Cc2cccn2-c2nccs2)CCN1CCc1ccccc1 (configuration not stated) 11.6%
O=C(C1CC1)N1N=C2CCCCC2C1(O)C(F)(F)F (configuration not stated) 4.47%
CC(=O)c1ccc(NC(=O)N[C@@H](Cc2ccccc2)C(=O)O)cc1 5%
Cc1ccc(NC(=S)N(CCN2CCCCC2)Cc2ccco2)cc1C -9.28%
COc1ccc(S(=O)(=O)NC(C)C(=O)Nc2cccc([N+](=O)[O-])c2)cc1 (configuration not stated) 0.552%
Cc1noc(C)c1S(=O)(=O)N(C)Cc1ccccc1 0.615%
C=CCn1c(COc2ccccc2C)nnc1SCC(=O)O -4.73%
CCCCC(=O)NNC(=S)NC(=O)C(c1ccccc1)c1ccccc1 0.816%
CCSC1=NCCN1C(=O)c1ccc(S(=O)(=O)N(CC)CC)cc1 -7.18%
CC(C)[C@H](NC(=O)c1ccc(F)cc1)C(=O)OCC(=O)NC(=O)c1cccn1C -0.435%
O=c1[nH]c(SCc2ccccc2)nnc1-c1ccccc1 -0.436%
Cc1ccc(-n2c(O)c(C=Nc3ccc(S(=O)(=O)Nc4ncccn4)cc3)c3ccccc3c2=O)cc1C 5.14%
Cc1ccsc1C1C(C#N)=C(N)OC2=C1C(=O)CC(C)C2 (configuration not stated) 1.99%
Cc1c(CCO)sc[n+]1CC(=O)OC12CC3CC(CC(C3)C1)C2 5.18%
CC(C)(C)N(Cc1ccccc1)C(=O)COC(=O)CCc1c[nH]c2ccccc12 -11.5%
CC(=O)c1cccc(CN2CCC(CO)(Cc3ccccc3)CC2)c1 2.05%
C/C(=N\N1CCN(Cc2ccc(C)cc2)CC1)c1ccco1 2.4%
CCCc1[nH]nc2c1C(c1c(C)nn(-c3ccccc3)c1Cl)C(C#N)=C(N)O2 (configuration not stated) -7.97%
Nc1nnc(SCC(=O)Nc2ccc3nc(SCC(=O)Nc4ccccc4)sc3c2)s1 -10.4%
C=CCC(C(=O)c1ccccc1)[N+](C)(C)CC=C (configuration not stated) 5.4%
CCCN(CC(=O)Nc1ccccc1C)C(=O)c1cc(=O)[nH]c2ccccc12 -3.3%
CN(CC(=O)NCCc1ccccn1)S(=O)(=O)c1ccc(Cl)cc1 -1.89%
CCc1ccc(NC(=O)Cn2nc(C)c([N+](=O)[O-])c2C)cc1 -3.12%
O=C(CCC1CCCN(Cc2ccc(O)c(Cl)c2)C1)NCc1ccccc1F (configuration not stated) -7.56%

Potency, active:
O=C(Oc1ccccc1C(=S)N1CCCCC1)c1cc([N+](=O)[O-])cc([N+](=O)[O-])c1 8.91 µM
O=C(c1cccc(F)c1)N1CCN(c2ccc([N+](=O)[O-])c(N3CCCCC3)c2)CC1 8.91 µM
O=C(N/N=C\c1cc(Br)c(Br)o1)C1COc2ccccc2O1 (configuration not stated) 17.8 µM
Cc1cccc2c1N(CC(=O)OC(C)C)C(=O)C2=O 0.02 µM
CCOC(=O)c1sc(NC(=O)CSc2nc(C)cc(C(F)(F)F)n2)c(C#N)c1C 2.24 µM
O=c1c(Cl)c(NCc2ccc(F)cc2Cl)cnn1C12CC3CC(CC(C3)C1)C2 15.8 µM
COC(=O)C(=Nc1ccccc1)/C(C(=O)C(=O)N(C)c1ccccc1)=C(\O)c1ccc(Cl)cc1 25.1 µM
CCN(CC)S(=O)(=O)c1ccc(Cl)c(NC(=O)c2ccncc2)c1 12.6 µM
COC(=O)c1ccc2c(=O)n(CC3CCCO3)c(=S)[nH]c2c1 (configuration not stated) 1.78 µM
O=S(=O)(Nc1cc(S(=O)(=O)N2CCOCC2)ccc1N1CCCC1)c1cccs1 0.398 µM
CC1CCc2sc(C(=O)N/N=C/C3CCCCC3)cc2C1 (configuration not stated) 11.2 µM
Nc1ccccc1Sc1cc(Cl)nnc1Cl 25.1 µM
COc1ccc(C(=O)NC(=O)CSc2nnc(-c3ccco3)n2-c2ccccc2)cc1 31.6 µM
N#CCC(=O)NC(=O)NCC1CC1 3.98 µM and 1.26 µM
C/C(=C\c1ccco1)C1Nc2cccc3cccc(c23)N1 10 µM
